Measurements: PubChem BioAssay AID1851 (National Center for Advancing Translational Sciences (NCATS), 2009)
Several values for one entry are separate records, joined by “and”; a condition that tells them apart may be missing. Identical values can stand only once. The whole screen tested about 16,000 compounds, of which about 2,600 (16%) were called active. About 20% were inconclusive and are not listed. The list comes from a sample in which actives are over-represented; it also holds similar structures and randomly drawn compounds. Values without a mark were called inactive. Calls come from the whole dose curve; as a rule, active = well fitted curve in the direction sought with a large enough effect; inconclusive = small, poorly fitted or top-dose-only effect, or effect the other way; inactive = no such curve, though single readings can be large or run the other way.

Target: Cytochrome P450 2D6 (Homo sapiens) (UniProt P10635)
Sequence (P10635 whole entry, looked up): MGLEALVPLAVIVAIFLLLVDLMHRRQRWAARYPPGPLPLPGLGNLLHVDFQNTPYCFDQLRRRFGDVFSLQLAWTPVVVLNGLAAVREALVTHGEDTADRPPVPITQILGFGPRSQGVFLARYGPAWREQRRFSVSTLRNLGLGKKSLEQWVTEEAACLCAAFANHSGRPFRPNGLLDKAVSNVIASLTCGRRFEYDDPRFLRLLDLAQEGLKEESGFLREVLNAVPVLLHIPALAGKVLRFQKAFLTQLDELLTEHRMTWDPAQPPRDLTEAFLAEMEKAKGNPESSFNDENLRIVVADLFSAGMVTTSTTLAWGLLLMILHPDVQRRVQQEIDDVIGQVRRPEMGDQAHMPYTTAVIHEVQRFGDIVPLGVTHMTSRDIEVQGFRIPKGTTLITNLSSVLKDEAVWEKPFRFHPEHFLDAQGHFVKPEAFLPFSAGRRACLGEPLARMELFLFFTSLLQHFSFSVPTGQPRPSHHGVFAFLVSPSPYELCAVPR
Experiment: Cytochrome panel assay with activity outcomes
Conditions: recombinant CYP, pro-luciferin dealkylation, luminescence, p450-cyp2d6; series mostly up to 57.1 µM
% is set by controls: 0 for no effect and ±100 for the full control effect.

Structure (SMILES) | AC50 | activity, negative = inhibition
C[C@@]12CC[C@H](O)C[C@@H]1CC[C@H]1[C@H]2CC[C@@]2(C)[C@@H](C3=CC(=O)OC3)CC[C@]12O | – | -0.173% [at 25.6 µM]
C[N+](C)(C)CCCCCCCCCC[N+](C)(C)C | inactive | –
COc1ccc(OCC(=O)Nc2ccc(Cl)cc2C(=O)c2ccccc2)cc1 | inactive | –
c1ccc(CCN2CCOCC2)nc1 | – | 13.9% [at 11.4 µM]
CC1CN=C(Nc2cccc3ccccc23)S1 (stereo not drawn) | 11.2 µM (active) | –
Cc1cc(OCC(=O)OC(C)C)c2c3c(c(=O)oc2c1)CCCC3 | inactive | –
CC1(C)CCC2=C(O1)c1ccccc1C(=O)C2=O | 15.8 µM (active) | –
CN1CCN(c2ncc3ncc(=O)n(C)c3n2)CC1 | inactive | –
CN1C2CCC1/C(=C\c1ccccc1)C(=O)/C2=C\c1ccccc1 | 0.158 µM (active) | –
C[N+]1(C)CCO[C@](O)(c2ccc(-c3ccc([C@]4(O)C[N+](C)(C)CCO4)cc3)cc2)C1 | inactive | –
C/C=C1\C[C@H](C)[C@@](O)(CO)C(=O)OCC2=CCN3CC[C@@H](OC1=O)[C@@H]23 | inactive | –
N#CC(=C(/N)Sc1ccccc1N)/C(C#N)=C(/N)Sc1ccccc1N | 0.02 µM (active) | –
CC(N)Cc1ccccc1Sc1ccc(O)cc1 (stereo not drawn) | 10 µM (active) | –
CCCCN1C(=O)C(C2c3ccccc3C(=O)N2Cc2ccccc2)C(=O)NC1=S (stereo not drawn) | inactive | –
CC(C)CNCCc1ccccn1 | – | -13.8% [at 11.4 µM]
c1cncc(CNc2cc(-c3ccc4c(c3)OCO4)ncn2)c1 | 20 µM (active) | –
NC(=O)c1ccc(-c2nc(-c3ccc4c(c3)OCO4)c(-c3ccccn3)[nH]2)cc1 | 12.6 µM (active) | –
O=C(O)CC[N+](=O)[O-] | inactive | –
CCOP(=O)(OCC)C(NC(=O)C(Cl)Cl)C(Cl)(Cl)Cl (stereo not drawn) | inactive | –
CC[C@H](Oc1ccc(Cl)cc1)C(=O)OC1C[C@H]2CC[C@@H](C1)N2C (stereo partly drawn) | 0.00631 µM (active) | –
CC(=NCCN1CCOCC1)c1c(O)n(Cc2ccccc2)c(=O)[nH]c1=O | inactive | –

Structure (SMILES) | AC50 | activity, negative = inhibition
CCCCn1c(N)c(C(=O)NCc2cccs2)c2nc3ccccc3nc21 | 20 µM (active) | –
CCCn1c(C)c(C(=O)c2ccc3ccccc3c2)c2ccccc21 | inactive | –
O=C(Nc1ccccc1)N1CC2(CCN(C(=O)Oc3ccccc3)CC2)C1 | inactive | –
CCCCCCCCCCCCCC(=O)O[C@H]1[C@@H](C)[C@@]2(O)[C@@H](C=C(CO)C[C@]3(O)C(=O)C(C)=C[C@@H]23)C2C(C)(C)[C@]21OC(C)=O (stereo partly drawn) | inactive | –
COC(=O)NC/C=C\c1nc(CC/C=C\C(=O)O[C@H]2C[C@H]3CC(=O)O[C@@H](/C=C\CC(C)C)C[C@@H]4CC[C@H](C)[C@H](C[C@@H](OC)C[C@H](C2)O3)O4)co1 | – | -6.57% [at 11.4 µM]
CC(=O)OCC1=C(C(=O)O)N2C(=O)[C@@H](N)[C@@H]2SC1 | inactive | –
COc1cc2c(cc1O)[C@H]1Cc3ccc(OC)c(O)c3CN1CC2 | 0.0316 µM (active) | –
O=c1c(O)c(-c2ccc(O)c(O)c2)oc2cc(O)cc(O)c12 | inactive | –
S=C=Nc1cccc(C2(N3CCCCC3)CCCCC2)c1 | 10 µM (active) | –
CN1C[C@H](C(=O)N[C@@]2(C)O[C@@]3(O)[C@H]4CCCN4C(=O)[C@@H](Cc4ccccc4)N3C2=O)C=C2c3cccc4[nH]cc(c34)C[C@@H]21 | – | -1.39% [at 11.4 µM]
c1ccc(N2CCC3(CCNCC3)CC2)nc1 | 1.26 µM (active) | –
COCCCn1c(N)c(C(=O)Nc2sc3c(c2C(=O)OC)CCCC3)c2nc3ccccc3nc21 | inactive | –
CC(C)[N+](C)(CCOC(=O)C1c2ccccc2Oc2ccccc21)C(C)C | 31.6 µM (active) and 1.26 µM (active) | –
CCNC[C@H](O)c1cccc(O)c1 | inactive | –
CCC1=C(C[C@H]2NCCc3ccccc32)C[C@@H]2c3cc(OC)c(OC)cc3CCN2C1 | 2.51 µM (active) | –
Cc1ncc([N+](=O)[O-])n1CCN=[N+]=[N-] | – | 0.431% [at 11.4 µM]
C[C@@]12CC[C@H](O)C[C@@H]1CC[C@H]1[C@@H]2C[C@@H](O)[C@]2(C)[C@@H](C3=CC(=O)OC3)CC[C@]12O | inactive | –
N[C@@H](CCCCP(=O)(O)O)C(=O)O | inactive | –
CCN(CC)CCn1ncc2c(N)ncnc21 | – | 4.3% [at 11.4 µM]
NC(N)=Nc1ccc2[nH]c3c(c2c1)C[C@]1(O)[C@@H]2Cc4ccc(O)c5c4[C@]1(CCN2CC1CC1)[C@H]3O5 | inactive | –
O=C(Oc1ccccc1)N1CCC2(CCCN(Cc3nccs3)C2)CC1 | 5.01 µM (active) | –

Structure (SMILES) | AC50 | activity, negative = inhibition
CCCN(C/C=C\I)[C@@H]1CCc2ccc(O)cc2C1 | 0.0158 µM (active) | –
Cc1ccccc1-c1cncnc1NCCc1cnc[nH]1 | 12.6 µM (active) | –
CCNC(=O)[C@@H]1O[C@@H](n2cnc3c(N)ncnc32)[C@@H](O)[C@H]1O | inactive | –
CC1(C)N=C(N)N=C(N)N1c1cccc(C(=O)Nc2ccc(S(=O)(=O)F)cc2)c1 | 2 µM (active) | –
CC[N+](C)(C)c1cccc(O)c1 | inactive | –
NP(N)(=O)NC(=O)c1ccc(F)cc1 | inactive | –
CS(=O)(=O)O[C@H]1CN2CCC1CC2 | – | 2.87% [at 11.4 µM]
CCOC(=O)C1=C(C)OC(N)=C(C#N)C12C(=O)N(C)c1ccccc12 (stereo not drawn) | inactive | –
c1ccc2nc(N3CCNCC3)ccc2c1 | inactive | –
CC(C)NC(=O)N1CCC2(CC1)CCN(C(=O)Oc1ccccc1)CC2 | inactive | –
COCOc1ccc(Br)cc1C(=O)/C=C\c1ccc2c(c1)OCO2 | 3.16 µM (active) | –
CC[C@@H](CO)NC(=O)[C@H]1C=C2c3cccc4c3c(cn4C)C[C@H]2N(C)C1 | 12.6 µM (active) | –
COc1cc2c(cc1OC)[C@H](C)NCC2 | inactive | –
C[C@@H](Cc1ccccc1)NCCC(c1ccccc1)c1ccccc1 | 0.01 µM (active) | –
O=c1[nH]c(=O)n([C@H]2C[C@H](O)[C@H](CO)O2)cc1/C=C\Br | inactive | –
CCCCn1c(O)c(C=NCCN2CCCCC2)c(=O)[nH]c1=O | inactive | –
NCCc1c[nH]c2ccc(O)cc12 | inactive | –
C[C@@H]1O[C@@H](O[C@H]2C[C@@H](O)[C@@]3(CO)[C@H]4[C@H](O)C[C@]5(C)[C@@H](C6=CC(=O)OC6)CC[C@]5(O)[C@H]4CC[C@@]3(O)C2)[C@@H](O)[C@H](O)[C@H]1O | – | -4.25% [at 11.4 µM]
O=C(O)Cc1cnc[nH]1 | inactive | –
OC1(c2ccc(F)cc2)CCNC1 (stereo not drawn) | inactive | –
N#CCCCC[N+]12CN3CN(CN(C3)C1)C2 | – | 1.51% [at 11.4 µM]
